Cell viability data for 35 compounds are collected here from the supplement of paper PMC8699584.

One experiment has as its system Molm13. The experiment can be described thus: cell viability relative to DMSO control (bortezomib = 0%); higher = less growth inhibition. Conditions: 10 nM; 72 h. In a few lines:
(§1)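 Cell viability was assessed by CellTiter-Glo luminescence. Acute myeloid leukemia cells were seeded at 1000 cells per well in 50 µL on a 384-well library of 679 compounds at a single 10 nM dose for 72 h. Per-plate linear regression set DMSO-treated cells at 100% and positive-control-treated cells at 0%.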

A further experiment deals with Mv4-11. Described as above. Conditions: 10 nM; 72 h. In a few lines: as §1

Values joined by “and” are separate entries in the source; they are usually repeats but may differ in a detail not shown here. Equal entries are not always repeated. Structures can show the parent of a compound that is named as a salt. ± gives the standard deviation of the averaged measurements.

In general, cell viability refers to a read-out of living cells in per cent, often relative to untreated cells. With `CN(C)C(=N)NC(=N)N` [Metformin hydrochloride], the cell viability with Molm13 was found to be 104 ± 25%; in the experiment on Mv4-11, 90.48 ± 0.55%.

With `COc1cc2ncnc(Nc3ccccc3)c2cc1OC`, the cell viability worked out at 97.1 ± 10% in the experiment with Molm13 and 107 ± 12% with Mv4-11.

As to `CC(C)N(CCC(=O)c1ccc2ccccc2c1)Cc1ccccc1`, the cell viability in the experiment on Molm13 was determined as 96.8 ± 7%; in the experiment on Mv4-11, 111 ± 1.4%.

In the case of `CN1CCN(c2ccc(C(=O)Nc3n[nH]c4ccc(Cc5cc(F)cc(F)c5)cc34)c(NC3CCOCC3)c2)CC1` [Entrectinib], the cell viability in the experiment on Molm13 came to 87.5 ± 7%; with Mv4-11 it was 104 ± 24%.

For the compound `C#Cc1cccc(Nc2ncnc3cc(OCCOC)c(OCCOC)cc23)c1` [Erlotinib], the values for the cell viability in the experiment on Molm13 and with Mv4-11 were 102 ± 6.9% and 102 ± 10%, respectively.

Regarding `Cc1[nH]c(/C=C2\C(=O)Nc3ccccc32)c(C)c1CCC(=O)O` [TSU-68 (SU6668, Orantinib)], the cell viability came out at 93.8 ± 2.3% in the experiment on Molm13 and 122 ± 14% in the experiment on Mv4-11.

Take `CC(C)n1nc(-c2cc3cc(O)ccc3[nH]2)c2c(N)ncnc21`: the cell viability in the experiment with Molm13 turned out to be 103 ± 11%; in the experiment with Mv4-11 it was 96.2 ± 30%.

In the case of `Cc1cc(C(C)Nc2ccccc2)c2nc(N3CCOCC3)cc(=O)n2c1` (stereo not given), the cell viability turned out to be 106 ± 18% with Molm13 and 100 ± 3.8% with Mv4-11.

In the case of `CCC(=O)N1CCN(c2ccc(-n3c(=O)ccc4cnc5ccc(-c6cnc7ccccc7c6)cc5c43)cc2C(F)(F)F)CC1` [Torin 1], the figures for the cell viability in the experiment with Molm13 and with Mv4-11 were 104 ± 4.5% and 108 ± 6.9%, respectively.

Regarding `CC1(C)CNc2cc(NC(=O)c3cccnc3NCc3ccncc3)ccc21` [Motesanib Diphosphate (AMG-706)], the figures for the cell viability in the experiment on Molm13 and in the experiment on Mv4-11 were 89.2 ± 9.9% and 106 ± 12%, respectively.

Regarding `Nc1n[nH]c(N)c1N=Nc1ccc(O)cc1`, the cell viability in the experiment on Molm13 turned out to be 117 ± 6.2%; with Mv4-11, 110 ± 14%.

As to `CC(=O)O[C@H]1C(=O)[C@@]2(C)[C@H]([C@H](OC(=O)c3ccccc3)[C@]3(O)C[C@H](OC(=O)[C@H](O)[C@@H](NC(=O)c4ccccc4)c4ccccc4)C(C)=C1C3(C)C)[C@]1(OC(C)=O)CO[C@@H]1C[C@@H]2O` [Paclitaxel], the results for the cell viability with Molm13 and in the experiment with Mv4-11 were -2.33 ± 4.8% and -3.89 ± 0.25%, respectively.

For `CN1CCCN(C(=O)c2cccc(-c3ccc(/C=C4/C(=O)Nc5ccc(Cl)cc54)o3)c2)CC1`, the cell viability is 127 ± 13% with Molm13 and 120 ± 2.9% with Mv4-11.

As to `FC(F)c1nc2ccccc2n1-c1nc(N2CCOCC2)nc(N2CCOCC2)n1`, the cell viability turned out to be 117 ± 11% in the experiment on Molm13 and 122 ± 12% in the experiment with Mv4-11.

In the case of `CN(C)Cc1cccc(N/C(=C2\C(=O)Nc3cc(C(N)=O)ccc32)c2ccccc2)c1`, the cell viability in the experiment with Molm13 came to 114 ± 4.6%; in the experiment with Mv4-11 it was 134 ± 3.4%.

Turning to `CN1CCN(S(=O)(=O)c2ccc(-c3cnc(N)c(C(=O)Nc4cccnc4)n3)cc2)CC1`, the cell viability with Molm13 was determined as 95.5 ± 17%; in the experiment on Mv4-11, 100 ± 0.48%.

Take `CNc1nc(Nc2cn(C(C)(C)C#N)nc2C)ncc1C(F)(F)F`: the figures for the cell viability with Molm13 and in the experiment on Mv4-11 were 109 ± 2.8% and 117 ± 11%, respectively.

As for `Oc1ccc2c(c1)OCO2` [Sesamol], the cell viability with Molm13 was found to be 103 ± 1.4%; in the experiment with Mv4-11 it was 113.6 ± 0.84%.

`Fc1ccc2[nH]ccc2c1-c1nc(N2CCOCC2)c2sc(CN3CCN(CC4CC4)CC3)cc2n1`: the cell viability in the experiment on Molm13 was found to be 111 ± 13%; in the experiment with Mv4-11 it was 119 ± 7.6%.

As to `CNC(=O)c1ccccc1Nc1nc(Nc2ccc(N3CCNCC3)cc2)ncc1Cl`, the cell viability turned out to be 17.4 ± 13% in the experiment with Molm13 and 23 ± 6.8% with Mv4-11.

For `C=CC(=O)Nc1cc2c(Nc3ccc(F)c(Cl)c3)ncnc2cc1OCCCN1CCOCC1` [Canertinib dihydrochloride], the cell viability with Molm13 worked out at 101 ± 3.2%; in the experiment with Mv4-11 it was 111 ± 6.1%.

`O=c1ncn2nc(Sc3ccc(F)cc3F)ccc2c1-c1c(Cl)cccc1Cl`: the cell viability amounted to 89.6 ± 1.7% in the experiment with Molm13 and 108 ± 6.4% in the experiment on Mv4-11.

As to `N#Cc1c(Oc2ccc(F)c(NC(=O)Cc3cccc(C(F)(F)F)c3)c2)ccc2nc(NC(=O)C3CC3)sc12`, the cell viability was 105 ± 12% with Molm13 and 114 ± 6.7% in the experiment with Mv4-11.

On to `CN(C)C(=O)c1ccc(S(=O)(=O)c2ccc(NC(=O)[C@@](C)(O)C(F)(F)F)c(Cl)c2)cc1`, for which the cell viability in the experiment with Molm13 was 97 ± 12%; in the experiment on Mv4-11, 109 ± 7%.

Consider `Cc1ccc(NC(=O)c2ccc(CN3CCN(C)CC3)cc2)cc1Nc1nccc(-c2cccnc2)n1` [Imatinib (STI571)], for which the cell viability in the experiment with Molm13 came out at 97.6 ± 9.5%; in the experiment on Mv4-11, 97.2 ± 9.2%.

As for `Brc1c(Br)c(Br)c2n[nH]nc2c1Br`, the cell viability with Molm13 came to 113 ± 13%; with Mv4-11 it was 97.11 ± 0.32%.

`CCc1cc2c(cc1N1CCC(N3CCOCC3)CC1)C(C)(C)c1[nH]c3cc(C#N)ccc3c1C2=O` [Alectinib]: the cell viability came to 102 ± 7.8% with Molm13 and 100 ± 2.9% in the experiment with Mv4-11.

Consider `N#CC(C#N)=C(N)/C(C#N)=C/c1cc(O)c(O)c(O)c1`, for which the cell viability is 98.1 ± 28% in the experiment on Molm13 and 94.3 ± 15% in the experiment on Mv4-11.

Take `Cn1cnc(N)c2ncnc1-2` [3-Methyladenine]: the cell viability worked out at 119 ± 7.3% in the experiment with Molm13 and 111.9 ± 1.1% with Mv4-11.

As to `O=C1NC(=O)/C(=C/c2ccc3nccc(-c4ccncc4)c3c2)S1`, the cell viability in the experiment on Molm13 was 106% and 113%; with Mv4-11 it was 103% and 115%.

As for `COc1cc(OC)c(C=C2C(=O)Nc3ccccc32)c(OC)c1`, the cell viability was found to be 104 ± 6.9% in the experiment with Molm13 and 100 ± 12% in the experiment on Mv4-11.

Regarding `COc1cc2ncc(-c3ccccc3)nc2cc1OC`, the cell viability amounted to 101 ± 4.1% in the experiment with Molm13 and 113 ± 9.7% with Mv4-11.

As to `C=CC(=O)Nc1cc(Nc2nccc(-c3c[nH]c4ccccc34)n2)c(OC)cc1N(C)CCN(C)C`, the cell viability is 104 ± 7.9% in the experiment on Molm13 and 121 ± 6.1% in the experiment on Mv4-11.

Regarding `CNC(=O)c1c(C)oc2cc(Oc3ncnc4cc(OC)c(OC)cc34)ccc12` [Fruquintinib], the cell viability is 103 ± 25% with Molm13 and 106 ± 2.8% with Mv4-11.

Regarding `Cc1nc(Nc2cnn(C3CCNCC3)c2)nc2c1N(C)C(=O)c1cc3ccccc3cc1N2C`, the cell viability in the experiment with Molm13 is 95.6 ± 2.2%; in the experiment with Mv4-11, 104.2 ± 0.14%.
